The structures appear in SMILES notation. “And” between values parts separate entries of the source, which are not always exact repeats. Identical values can stand only once. Results filed as inconclusive are left out. Some compounds were tested as several samples or in several runs, with calls that do not always agree. The source made the active and inactive calls. Rule for the calls: active = hit-call score of the fitted dose curve at least 0.9, where 1 is the maximum; inconclusive = response in the unintended direction; inactive = score below 0.9.

Retinoic acid receptor RXR-alpha (Homo sapiens), sequence (P19793 whole entry, looked up, the tested form may be a part): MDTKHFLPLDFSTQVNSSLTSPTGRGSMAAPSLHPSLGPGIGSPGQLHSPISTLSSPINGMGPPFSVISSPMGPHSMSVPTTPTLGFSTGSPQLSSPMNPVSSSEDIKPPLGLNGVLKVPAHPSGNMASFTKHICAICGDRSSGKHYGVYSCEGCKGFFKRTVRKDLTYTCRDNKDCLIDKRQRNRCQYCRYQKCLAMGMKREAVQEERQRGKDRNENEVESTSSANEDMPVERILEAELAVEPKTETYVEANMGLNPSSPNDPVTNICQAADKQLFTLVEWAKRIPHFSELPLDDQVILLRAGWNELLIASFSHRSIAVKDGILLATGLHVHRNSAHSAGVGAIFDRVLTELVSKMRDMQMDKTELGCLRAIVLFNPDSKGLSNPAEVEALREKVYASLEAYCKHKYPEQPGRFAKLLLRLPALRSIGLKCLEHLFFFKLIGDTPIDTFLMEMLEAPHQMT

The assay has as its target Retinoic acid receptor RXR-alpha (Homo sapiens) (UniProt P19793). Put plainly: OT_NURR1_NURR1RXRa_1440: Odyssey Thera (OT) 24-hour HEK293T Protein Complementation Assay for Nurr1/retinoid X receptor (RXR) (AID 2283386). As for the experimental part: OT_NURR1_NURR1RXRa_1440 is a cell-based assay that uses HEK293T, a human kidney cell line, with measurements taken at 24 hours after chemical dosing in a 384-well plate.OT_NURR1_NURR1RXRa_1440 is one of one assay component(s) measured or calculated from the OT_NURR1_NURR1RXRa_1440 assay. It is designed to make measurements of protein fragment complementation, a form of binding reporter, as detected with fluorescence intensity signals by Protein-fragment Complementation technology.Data from the assay component OT_NURR1_NURR1RXRa_1440 was analyzed into 1 assay endpoint. This assay endpoint, OT_NURR1_NURR1RXRa_1440, was analyzed in the positive analysis fitting direction relative to DMSO as the negative control and baseline of activity. Using a type of binding reporter, measures of receptor for gain-of-signal activity can be used to understand the binding at the pathway-level as they relate to the gene RXRA. Furthermore, this assay endpoint can be referred to as a primary readout, because the performed assay has only produced 1 assay endpoint. To generalize the intended target to other relatable targets, this assay endpoint is annotated to the nuclear receptor intended target family, where the subfamily is non-steroidal.
Protein-fragment complementation assay, or PCA, is a method for the identification and quantification of protein-protein interactions. In the PCA, the proteins of interest ("bait" and "prey") are each covalently linked to fragments of a third protein (e.g. DHFR, which acts as a "reporter"). Interaction between the bait and the prey proteins brings the fragments of the reporter protein in close proximity to allow them to form a functional reporter protein whose activity can be measured.
With `COc1nn(CSP(=S)(OC)OC)c(=O)s1`, the outcome was inactive.

In the case of `COP(=O)(OC)OC=C(Cl)Cl`, the call was inactive.

Consider `CNC(=O)/C=C(\C)OP(=O)(OC)OC`, for which the result was inactive.

For the compound `Oc1ccc(Cl)cc1Cc1ccccc1`, the compound was called inactive.

Turning to `CCCN(CCOc1c(Cl)cc(Cl)cc1Cl)C(=O)n1ccnc1`, the outcome was inactive.

As usually defined, the AC50 is the midpoint of the concentration-response curve, whichever way the signal moves. For the compound `CCC(C)Nc1c([N+](=O)[O-])cc(C(C)(C)C)cc1[N+](=O)[O-]` (configuration not stated), the concentration at half-maximal activity (AC50) was 83.6 µM (active) and the compound was called inactive.

Take `O=C(O)COc1ccc(Cl)cc1Cl`: the compound was called inactive.

In the case of `CCC(C)(C)C(=O)OC1=C(c2ccc(Cl)cc2Cl)C(=O)OC12CCCCC2`, the AC50 was 33 µM (active) and 70.8 µM (active).

As to `ClC1C(Cl)C(Cl)C(Cl)C(Cl)C1Cl` (configuration not stated), the outcome was inactive.

Turning to `CC[C@H](C)[C@H]1O[C@]2(C=C[C@@H]1C)C[C@@H]1C[C@@H](C/C=C(\C)[C@@H](O[C@H]3C[C@H](OC)[C@@H](O[C@H]4C[C@H](OC)[C@@H](O)[C@H](C)O4)[C@H](C)O3)[C@@H](C)/C=C/C=C3\CO[C@@H]4[C@H](O)C(C)=C[C@@H](C(=O)O1)[C@]34O)O2` (tested in a mixture with another compound), the outcome was inactive and the AC50 is 9.87 µM (active).

For `Clc1ccccc1-c1nnc(-c2ccccc2Cl)nn1`, the compound was classed as inactive.

For `C[C@H]1[C@H](c2ccc(Cl)cc2)SC(=O)N1C(=O)NC1CCCCC1`, the call was inactive.

For `COP(=S)(OC)Oc1ccc([N+](=O)[O-])cc1`, the outcome was inactive.

For `CC(C)N(C(=O)COc1nnc(C(F)(F)F)s1)c1ccc(F)cc1`, the result was inactive.

For `CCOC1Oc2ccc(OS(C)(=O)=O)cc2C1(C)C` (configuration not stated), the compound was called inactive.

As to `CNC(=O)CSP(=S)(OC)OC`, the compound was called inactive.

On to `O=S(=O)(O)C(F)(F)C(F)(F)C(F)(F)C(F)(F)C(F)(F)C(F)(F)C(F)(F)C(F)(F)F`, for which the call was inactive.

Turning to `CC(C)(C)C(O)C(Oc1ccc(Cl)cc1)n1cncn1` (configuration not stated), the compound was classed as inactive.

On to `CNC(=O)Oc1ccccc1OC(C)C`, for which the outcome was inactive.

`Cc1[nH]c(=O)n(C(C)(C)C)c(=O)c1Cl`: the result was inactive.

As for `O=C(NC(=O)c1c(F)cccc1F)Nc1ccc(OC(F)(F)C(F)OC(F)(F)F)c(Cl)c1` (configuration not stated), the call was inactive.

Turning to `O=[N+]([O-])/N=C1\NCCN1Cc1ccc(Cl)nc1`, the call was inactive.

`OCCOc1ccccc1`: the outcome was inactive.

`C#CCN1C(=O)COc2cc(F)c(N3C(=O)C4=C(CCCC4)C3=O)cc21`: the compound was classed as inactive.

In the case of `O=C(O)C(F)(F)C(F)(F)C(F)(F)C(F)(F)C(F)(F)C(F)(F)C(F)(F)F`, the outcome was inactive.

As for `CCCN(CCC)c1c([N+](=O)[O-])cc(C(F)(F)F)cc1[N+](=O)[O-]`, the result was inactive.

As for `CCOCN(C(=O)CCl)c1c(C)cccc1CC`, the result was inactive.

For `CCc1ccc(C(=O)NN(C(=O)c2cc(C)cc(C)c2)C(C)(C)C)cc1`, the compound was classed as inactive.

For the compound `O=C(O)CCCOc1ccc(Cl)cc1Cl`, the call was inactive.

`COP(=S)(OC)Oc1ccc(SC)c(C)c1`: the call was inactive.

The record behind these values is PubChem BioAssay (EPA / NIEHS).
